Test results published in PubChem BioAssay (NCATS).
Unmarked numbers belong to inactive results. Calls of active or inactive are those of the source. Calls come from the whole dose curve; as a rule, active = well fitted curve in the direction sought with a large enough effect; inconclusive = small, poorly fitted or top-dose-only effect, or another doubt; inactive = no such curve, though single readings can be large or run the other way.

Experiment: Cellular Toxicity (caspase-3) HUV-EC-C (AID 656)
Conditions: HUV-EC-C cells, caspase-3 activation (apoptosis), vehicle = 0, 100 µM tamoxifen = 100%; series mostly up to 92.2 µM; caspase-3 activation: at the top concentration
Text: NIH Chemical Genomics Center [NCGC]
NIH Molecular Libraries Screening Centers Network [MLSCN]
National Institutes of Environmental Health Sciences [NIEHS]
National Toxicology Program [NTP]
We have developed a 1536-well cell-based assay for quantitative high throughput screening (qHTS) against a number of cell lines to determine in vitro caspase 3/7 of small molecules. This particular assay uses the HUV-EC-C cell line which is derived from normal human vascular endothelial cells.
NCGC Assay Protocol Summary:
The Caspase-Glo 3/7 assay (Promega) is a homogeneous method to measure caspase-3 and caspase-7 activities in cultured cells. The quantitation of caspase 3/7 activity is based on the cleavage of a peptide-aminoluciferin substrate. After caspase cleaves the substrate the free aminoluciferin is liberated and serves as the substrate of luciferase, which generates the light. The luminescent signal is proportional to amount of caspase 3/7 activity present.
Using the Caspase-Glo 3/7 assay, the amount of caspase 3/7 activity was measured in the HUV-EC-C cell line with complete culture medium following compound treatment for 16 hours. The assay was performed in opaque white 1536-well plates. In the screen, tamoxifen and doxorubicin were used as positive controls. Library compounds were measured for their ability to cause the activation of caspase 3/7 in the cell line, as reflected by an increase in luminescence signal, in a concentration-dependent manner. Data were normalized to the controls for basal activity (DMSO only) and 100% stimulation (100 uM tamoxifen). AC50 values were determined from concentration-response data modeled with the standard Hill equation.
qHTS protocol for caspase 3/7 assay in HUV-EC-C cell line
[Step] [Parameter] [Value] [Description]
1. Reagent; 5 uL; 1000 HUV-EC-C cells/well
2. Time; 5 hr; 37 °C incubation
4. Controls; 23 nL; Tamoxifen 0.23 uM to 100 uM & doxorubicin 7.0 pM to 100 uM
5. Time; 16 hr; 37 °C incubation
6. Reagent; 5 uL; Caspase-Glo 3/7 reagent
7. Time; 20 min; Room Temperature
8. Detection; Luminescence; Viewlux plate reader
Keywords: caspase 3/7, apoptosis, HUV-EC-C cell line, luminescence, NTPHTS, NTPHTS_NCGC, NIEHS, EPA, DSSTox, MLSMR, MLSCN, NIH Roadmap, qHTS, NCGC

Point of comparison: `CC1(C)[C@@H]2CC[C@@]1(C)C(=O)C2`, “caspase-3 activation” value 2.53%. Against it:
- NCCNCCNCCN — lower, -2.17%
- CN(C)CCC=C1c2ccccc2CCc2ccccc21 — higher, 11.7%
- Cc1cc(CC(=O)O)n(C)c1C(=O)c1ccc(Cl)cc1 — higher, 5%
- Nc1ccc(S(=O)(=O)Nc2nccs2)cc1 — lower, -2.23%
- [Cl][In]([Cl])[Cl] — lower, 1.67%
- NCCNCCNCCNCCN — lower, -3.31%
- Cc1c(O)cccc1C(=O)N[C@@H](CSc1ccccc1)[C@H](O)CN1C[C@H]2CCCC[C@H]2C[C@H]1C(=O)NC(C)(C)C — higher, 5.93%
- Cc1cc2nc3c(=O)[nH]c(=O)nc-3n(C[C@H](O)[C@H](O)[C@H](O)CO)c2cc1C — lower, 0.141%
- NC(=O)N/N=C/c1ccc([N+](=O)[O-])o1 — lower, -1.38%
- CC12CCC(CC1)C(C)(C)O2 — lower, -3.53%
- O=C1O[C@H]([C@@H](O)CO)C(O)=C1O — lower, 1.35%
- C[C@]12C[C@H](O)[C@H]3[C@@H](CCC4=CC(=O)CC[C@@]43C)[C@@H]1CC[C@@H]2C(=O)CO — lower, -3.33%
- NC(=O)c1ncn([C@@H]2O[C@H](CO)[C@@H](O)[C@H]2O)n1 — lower, -1.86%
- O=C1c2c(O)cccc2Cc2cccc(O)c21 — lower, -2.52%
- COC(=O)C1=C(C)NC(C)=C(C(=O)OC)C1c1ccccc1[N+](=O)[O-] — lower, -3.94%
- Oc1cccc(O)c1 — lower, -1.62%
- CCCCOC(=O)c1ccc(O)cc1 — lower, -1.95%

For `CCCCCCCCCCCCOS(=O)(=O)O`, the outcome was “inactive”.
In the case of `COc1ccccc1O`, the outcome is reported as “inactive”.
